# The list is not random: actives were taken first. Their share in the collection is about 6.6%.
# Spn PMK inh: inhibitors of Streptococcus pneumoniae phosphomevalonate kinase; purified PMK, PK/LDH-coupled NADH absorbance 340 nm; inhibition, % at 10 µM; 0.49% of 65,000 active; AID 539;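 active means top-ranked compounds by inhibition in the single 10 µM screen, taking a fixed number of the strongest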;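 further: 0% = full reaction with DMSO carrier and 100% = background rate without enzyme reaction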
# Fluor 339 460: intrinsic fluorescence of library compounds, ex339/em460 – biochemical, MLSMR library, data from DPM-DC assay, artefact control, profiling panel; AID 709; compound autofluorescence, ex339/em460 nm, NADH buffer; hits give high values; 1 = no-compound wells, NADH background; 5.5% of 65,000 active; fluorescence fold increase at 10 µM;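 active means at 10 µM, mean starting fluorescence two-fold or more over control wells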;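 further: signal is the first read of a kinetic run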
# Spn DPM-DC inh: inhibitors of Streptococcus pneumoniae diphosphomevalonate decarboxylase; purified DPM-DC, PK/LDH coupled NADH fluorescence; 0.49% of 65,000 active; calls only at 10 µM;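 active means the 320 compounds with the highest percent inhibition in the single-dose primary screen, excluding strongly autofluorescent ones, cut at about 32% in these data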;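 further: kinetic rate of NADH fluorescence loss reporting ADP formed by the decarboxylase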
# NADH enzymes: inhibitors of enzymes used to reach an NAD/NADH endpoint; IC50, µM (top dose mostly 10 µM), inactives show at the highest dose inhibition; 0.02% of 65,000 active; coupled PK/LDH NADH assays, four targets;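 active means single-dose screening hits from any of four coupled enzyme assays that gave an IC50 when retested across doses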;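 further: the DPM-DC format reads NADH fluorescence rather than 340 nm absorbance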
# MK inhibit: inhibitors of Streptococcus pneumoniae mevalonate kinase; purified MK, PK/LDH-coupled NADH absorbance 340 nm; inhibition, % at 10 µM; 0.48% of 65,000 active; AID 555;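 active means ranked among the strongest by inhibition in the single 10 µM screen, a fixed top-ranked set picked for dose follow-up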
# * hit, by the source's call; i = inactive; . = not tested or not shown; + = active, no number; [ ] = another dose, or the depositor's remark.
SMILES,Spn PMK inh,Fluor 339 460,Spn DPM-DC inh,NADH enzymes,MK inhibit
CCC(=O)Nc1cc(NC(=O)CSc2nnc(C(C)C)n2CC)ccc1C,15,1.1,i,8%,9
CCOC(=O)c1sc2nc(CC(=O)OC)nc(NCC(=O)OC)c2c1C,14,3.7*,.,12%,9
COc1ccc(-c2c(C)nn3c(N4CCN(Cc5ccccc5)CC4)cc(C)nc23)cc1OC,6,1.1,i,5%,4
CCOC(=O)c1[nH]c2ccccc2c1NC(=O)CN1CCCCC1,6,1.5,i,9%,12
Cn1c(/N=C/c2ccc3c(c2)OCO3)nc2ccccc21,8,2.1*,.,9%,10
OCCCc1nc2n(n1)C(c1ccccc1)C=C(c1ccc(F)cc1)N2 (stereo unspecified),7,2*,i,7%,1
C/C(=N\O)c1c(C)c2ccccc2n1C,10,1.1,i,4%,1
Cc1ccc(-c2c(C#N)c(N)nc3c2CCCCC3)o1,5,2*,i,8%,5
COc1ccc(CNCCNC(=O)c2ccco2)c(OC)c1OC,7,1.1,i,3%,1
CCCc1cc(NCCCCO)n2c(nc3ccccc32)c1C#N,10,2.4*,.,8%,5
CCOC(=O)CSc1nc2cc(OCC)ccc2cc1C#N,8,2.6*,i,13%,9
O=C(NCc1nnc(SCC(=O)N2CCN(c3ccccc3)CC2)o1)c1ccco1,12,1.2,i,18%,42*
N=c1c(C(=O)NC2CCCCC2)cc2c(=O)n3ccccc3nc2n1CCN1CCOCC1,6,3.9*,.,3%,0
COc1cc2c(cc1NC(=O)c1ccc3c(c1)OCO3)oc1ccccc12,0,3*,+,13%,5
Cc1ccc(Cn2nnc3c(=O)n(Cc4ccccc4C)cnc32)cc1,8,1,i,5%,6
Cc1cc(-c2ccco2)n2c(nc3ccccc32)c1C#N,6,1.1,i,4%,7
CCOC(=O)c1c(NC(=O)c2cccs2)sc2c1CC(C)(C)OC2,3,2.1*,i,6%,9
Cn1c(=O)c2c(nc(SCC(=O)NC3CCCCC3)n2C)n(C)c1=O,15,1.1,i,8%,9
COCCCNC(=O)C1CCN(C(=O)Nc2ccc(Cl)cc2)CC1,7,1,i,3%,4
Cc1nnc2sc(-c3ccc(NC(=O)c4ccc(-c5ccc(Br)cc5)o4)cc3)nn12,0,3.7*,.,0%,0
COCCSc1nc2c(c(=O)[nH]c(=O)n2C)n1CCC(C)C,2,1.1,i,3%,5
CCCCCCOC(=O)Sc1nc2ccccc2o1,0,1.1,i,1%,2
CS(=O)(=O)N1CCCC(C(=O)NCc2cccs2)C1 (stereo unspecified),25*,1.1,i,8%,0
Cc1cc(C(=O)CSc2nc3ccccc3c(=O)n2C)c(C)n1Cc1ccc2c(c1)OCO2,11,1.1,i,5%,5
COc1ccc(-c2nc3cc(NC(=O)Cc4ccc(OC)c(OC)c4)ccc3o2)cc1,15,2.6*,.,5%,0
SMILES,Spn PMK inh,Fluor 339 460,Spn DPM-DC inh,NADH enzymes,MK inhibit
N#Cc1nc(-c2ccco2)oc1N1CCN(c2ccccc2)CC1,16,1.3,i,11%,16
CCOC(=O)c1oc2ccccc2c1NC(=O)c1ccc(S(=O)(=O)N2CCCC2)cc1,14,2.5*,i,7%,7
CCc1ccc2[nH]c(=O)c(CN(Cc3ccccc3OC)Cc3nnnn3Cc3ccco3)cc2c1,1,1.2,i,2%,4
CC1(C)C(C=C(Cl)Cl)C1C(=O)N1CCN(c2ccccc2)CC1 (stereo unspecified),0,1.2,+,14%,9
COc1cc(OC)c(C2CC(=O)N3CN(c4ccc(C)cc4)CSC3=C2C#N)cc1OC (stereo unspecified),14,1.1,i,18%,41*
COc1c(Br)cc2c(C)c(C(=O)O)oc2c1Br,0,1,i,4%,43*
Cc1oc2c(O)c(O)ccc2c(=O)c1-c1cnn(-c2ccccc2)c1,1,1.1,i,3%,8
CN(c1ccc(C(=O)N2CCCCC2)cc1)S(C)(=O)=O,4,1.1,i,4%,7
Cc1cc(C)c2cc(CN(CCO)C(=O)Nc3ccc(F)cc3)c(=O)[nH]c2c1,6,1.2,i,5%,8
CCOC(=O)c1c(/N=C/N(C)C)sc(C(=O)OC)c1C,1,1,i,2%,4
COc1cc(OC)c2c(C)c(Cl)c(=O)oc2c1,9,3.7*,.,5%,0
O=C(O)c1cc(Cl)c2ccccc2c1O,4,3.8*,.,8%,12
COC(=O)CNc1nc(-c2ccccc2F)nc2ccccc12,28*,1.1,i,10%,2
COCCCn1c(-c2ccc(OC)cc2)nc2nc3ccccc3nc21,3,4*,.,2%,0
CCCOC(=O)CCc1n[nH]c(=O)[nH]c1=O,2,1.1,i,2%,5
Nc1c2c(nc3ccccc13)N(c1ccccc1)CC2,0,2.3*,.,21%,42*
Cc1cc(NC(=O)C2CCN(S(=O)(=O)c3cnc[nH]3)CC2)ccc1Br,16,1.1,i,8%,8
O=C(Nc1ccccc1-c1nc2ccccc2o1)c1ccc2c(c1)OCCO2,8,3.3*,.,4%,10
CCOC(=O)c1[nH]c2ccc(F)cc2c1NC(=O)CN1CCN(C/C=C/c2ccccc2)CC1,11,2.6*,i,8%,9
Cn1c(NCc2c[nH]c3ccccc23)nc2ccccc21,11,1.1,i,4%,2
COc1ccc(-c2cnn(-c3ccccc3)c2N)cc1OC,2,1.1,i,2%,5
CCCn1c(-c2ccc(OC)cc2)nc2nc3ccccc3nc21,17,2.1*,.,12%,6
Cc1cc(N(C)C)c(C#N)c(N2CCOCC2)n1,3,1.1,i,5%,11
O=c1[nH]c2cc(Cl)cc(Cl)c2[nH]c1=O,12,2.5*,i,13%,8
COc1cc2c(cc1OC)-c1cc(Nc3ccc4c(c3)OCCO4)nc(=O)n1CC2,10,1.3,i,4%,0
O=C1c2ccccc2NC2CCCCC12 (stereo unspecified),0,1.1,i,2%,7
N=c1oc2c3c4c(cc2cc1C(=O)Nc1ccccc1)CCCN4CCC3,0,1.6,i,1%,2
O=C(OCc1nc2ccc(Cl)cc2n1CCO)c1ccc2c(c1)OCO2,11,1.1,i,5%,0
CCOc1ccccc1N1CCN(S(=O)(=O)c2ccc3c4c(cccc24)C(=O)N3)CC1,8,1.3,i,8%,3
CC1=C(C(=O)N2CCOCC2)C(c2ccccc2F)C2=C(CC(C)(C)CC2=O)N1 (stereo unspecified),7,4.8*,.,4%,1

# Screening results from PubChem BioAssay.
